According to PubChem BioAssay (Tox21):
Values joined by “and” are separate entries in the source; they are usually repeats but may differ in a detail not shown here. Identical values can stand only once. Results filed as inconclusive are left out. Where a call stands in place of a potency, no number is given. Active and inactive are the calls of the source. Calls come from the whole dose curve.

test: qHTS assay for small molecule agonists of the p53 signaling pathway - cell viability (AID 651633); conditions: p53RE-bla HCT-116 viability, ATP luminescence, 16 h; series mostly up to 83.3 µM; note: nearly all actives have a fitted effect of over 30% in size
From the text: National Center for Advancing Translational Sciences [NCATS]
NIH Chemical Genomics Center [NCGC]
U.S. Environmental Protection Agency [EPA]
National Institutes of Environmental Health Sciences [NIEHS]
National Toxicology Program [NTP]
U.S. Food and Drug Administration [FDA]
p53, a tumor suppressor protein, is activated following cellular insult, including DNA damage and other cellular stresses. The activation of p53 regulates cell fate by inducing DNA repair, cell cycle arrest, apoptosis, or cellular senescence. The activation of p53, therefore, is a good indicator of DNA damage and other cellular stresses. […] The activation of the reporter gene under culture conditions can be detected by fluorescence intensity. This cell line was used to screen the Tox21 compound library in a 1536-well plate format and to identify agonists that activate the p53 signaling pathway.
Tox21 Assay Protocol Summary:
The p53RE-bla cells were dispensed at 4,000 cells/5 ul/well in 1536-well black wall/clear bottom plates using a Multidrop dispenser. After the assay plates were incubated at a 37 C/5% CO2 incubator for 5 hours, 23 nL of compounds dissolved in DMSO, positive controls or DMSO only was transferred to the assay plate by a pin tool. The plates were incubated at 37 C for 16 hours. After 1 uL of LiveBLAzerTM B/G FRET substrate was added using a Flying Reagent Dispenser, the plates were incubated at room temperature for 2 hours, and fluorescence intensity was measured by an Envision plate reader.
For cell viability readout that measures cytotoxicity, 4 ul/well of CellTiter-Glo reagent was added into the assay plates using a Flying Reagent Dispenser. After 30 min incubation at room temperature, the luminescence intensity in the plates was measured using a ViewLux plate reader.
Potency is the fitted concentration of half-maximal effect.

Compound	Potency
COc1cc([C@H]2Oc3cc([C@H]4Oc5cc(O)cc(O)c5C(=O)[C@@H]4O)ccc3O[C@@H]2CO)ccc1O	inactive
CC1=CC(C)(C)Nc2ccccc21	inactive
CC(=O)Oc1c(C)c(C)c2c(c1C)CC[C@@](C)(CCC[C@H](C)CCC[C@H](C)CCCC(C)C)O2	inactive
Cc1ccc(C)c(O)c1	inactive
Oc1c(Cl)ccc(Cl)c1Cl	inactive
C/C=C/C(=O)N(CC)c1ccccc1C	inactive
OC[C@H]1O[C@@H]2O[C@H]3[C@H](O)[C@@H](O)[C@@H](O[C@H]4[C@H](O)[C@@H](O)[C@@H](O[C@H]5[C@H](O)[C@@H](O)[C@@H](O[C@H]6[C@H](O)[C@@H](O)[C@@H](O[C@H]7[C@H](O)[C@@H](O)[C@@H](O[C@H]1[C@H](O)[C@H]2O)O[C@@H]7CO)O[C@@H]6CO)O[C@@H]5CO)O[C@@H]4CO)O[C@@H]3CO	inactive
O=C(O)c1cc(=O)[nH]c(=O)[nH]1	inactive
COC(=O)C(C)Oc1ccc(Oc2ncc(C(F)(F)F)cc2Cl)cc1 (stereo not given)	inactive
Nc1cc([N+](=O)[O-])ccc1C(=O)O	inactive
Cc1ccc(C(C)(C)C)cc1	inactive
CC(=O)[C@H]1CC[C@H]2[C@@H]3CC=C4C[C@@H](O)CC[C@]4(C)[C@H]3CC[C@]12C	inactive
COCCOCCOCCO	inactive
C=CC(=O)OCCCC	inactive
CC(=O)[C@@]1(O)CC[C@H]2[C@@H]3C[C@H](C)C4=CC(=O)C=C[C@]4(C)[C@@]3(F)[C@@H](O)C[C@@]21C	inactive
CC(=O)O[C@]1(C(C)=O)CC[C@H]2[C@@H]3C=C(C)C4=CC(=O)CC[C@]4(C)[C@H]3CC[C@@]21C	inactive
CC(C)[C@@H]1CC[C@@H](C)CC1=O	inactive
CCC(Cc1c(I)cc(I)c(N)c1I)C(=O)O (stereo not given)	inactive
CCCOCCO	inactive
C1COCCN1	inactive

Compound	Potency
c1ccc2c(c1)ccc1cc3c(ccc4ccccc43)cc12	inactive
Nc1ccc(N)c(Cl)c1	inactive
CC(C)=CCO	inactive
[O-]/[N+](=N\O)c1ccccc1	inactive
c1ccc2c(c1)[nH]c1ccccc12	inactive
ClC/C=C/CCl	inactive
C[C@]12CC[C@@H]3c4ccc(O)cc4CC[C@H]3[C@@H]1CC[C@@H]2O	inactive
C=C1C[C@H]2[C@@H]3C=C(C)C4=CC(=O)CC[C@]4(C)[C@H]3CC[C@]2(C)[C@@]1(OC(C)=O)C(C)=O	inactive
IC(I)I	inactive
CCCCCC=O	inactive
COC(=O)CC(=O)OC	inactive
CCCCCCCC/C=C\CCCCCCCC(=O)O	inactive
CN(Cc1cnc2nc(N)nc(N)c2n1)c1ccc(C(=O)N[C@@H](CCC(=O)O)C(=O)O)cc1	168 nM (active) and 48.6 nM (active)
CCCCCCC(C)O (stereo not given)	inactive
NCCOCCO	inactive
COc1ccc(-c2coc3cc(O)cc(O)c3c2=O)cc1	inactive
CCCCCC1C(=O)CCC1CC(=O)OC (stereo not given)	inactive
CC(=O)OC(C)C	inactive
C=C[Si](OCCOC)(OCCOC)OCCOC	inactive
CN(C)/N=N/c1nc[nH]c1C(N)=O	inactive
